# Laboratory results reported in PubChem BioAssay AID2061319 (National Center for Advancing Translational Sciences (NCATS), 2025).
# Results filed as inconclusive are left out. Activity calls are given as the source filed them. Calls come from the whole dose curve; as a rule, active = well fitted inhibition curve with a large enough effect; inconclusive = small, poorly fitted or top-dose-only effect; inactive = flat fitted curve, though single readings scatter. Square brackets hold non-standard residues; d marks the D form. Peptide text beside a SMILES is read from it. * marks the point of attachment. Dolaproine = CO[C@@H]([C@@H]1CCCN1)[C@@H](C)C(=O)O; Dil = CC[C@H](C)[C@H](NC)[C@@H](CC(=O)O)OC; X1 = C[C@@H](N*)[C@@H](O)c1ccccc1; NMeV = CN[C@H](C(=O)O)C(C)C
# Test: Identification of antibody-drug conjugate (ADC) payloads which are substrates of ATP-binding cassette drug efflux transporters: ABCG2-H460-MX20 cell line with Ko143
# Conditions: H460-MX20 (ABCG2) + Ko143, CellTiter-Glo viability, 48 h; series mostly up to 28.7 µM; activity change, negative = cytotoxicity: at the top concentration
# Source text: Antibody-drug conjugates (ADCs) feature an antibody recognizing a specific protein joined to a potent toxic payload. Numerous antibody-drug conjugates have received FDA approval; however, clinical resistance arises. Resistance mechanisms include decreased expression or mutation of the antibody target, impaired payload release, or increased expression of ATP-binding cassette (ABC) efflux transporters associated with multidrug resistance. We therefore sought to characterize the interaction of ABC multidrug transporters with ADC payloads. We performed a high-throughput screen with 27 common ADC payloads using cells lines expressing ABC transporters P-glycoprotein (P-gp, encoded by ABCB1) or ABCG2 (encoded by ABCG2). Confirmatory assays were also performed using cells transfected to express P-gp, ABCG2, or MRP1 (encoded by ABCC1). Several commonly used ADC payloads were substrates of P-gp, including calicheamicin gamma1, monomethyl auristatin E, DM1, and DM4. All the pyrrolobenzodiazepines tested - SJG136, SGD-1882, SG2057, and SG3199 - were substrates of P-gp, ABCG2, and MRP1. […] These findings highlight the risk of transporter-mediated resistance with certain ADC payloads and underscore the importance of selecting payloads that evade ABC transporter recognition in future ADC development.
# HEK-293 cells were transfected with empty vector (pcDNA) or vector containing the human ABCB1 (MDR-19), ABCG2 (R-5), or ABCC1 gene (MRP1) and were maintained in EMEM with 2 mg/mL G418 added to maintain transporter expression. The HeLa derivative KB-3-1 and the P-gp overexpressing KB-8-5-11 subline were maintained in DMEM; KB-8-5-11 additionally received 100 ng/mL colchicine. H460 parental cells were obtained from the Division of Cancer Treatment and Diagnosis Tumor Repository, National Cancer Institute at Frederick, MD and were cultured in RPMI. The ABCG2 expressing subline H460 MX20 was generated by selecting H460 cells in 20 nM mitoxantrone. Media in all cases was supplemented with 10% FBS and 1% penicillin-streptomycin. We explored 27 common ADC payloads, in two orthogonal, paired cell line sets-a drug selected and transfected set for each transporter--to identify substrates of the ABC transporters P-gp and ABCG2. Compounds were sourced from Levena Biopharma (San Diego, CA), Selleck Chem (Houston, TX), ChemieTek (Indianapolis, IN), or Microsource Discovery Systems (Gaylordsville, CT). Screening was performed as previously described. Briefly, cells were plated at a density of 500 cells/well in 1536 well plates with compounds added using a 1536-head pin tool (Kalypsys, San Diego CA). Cells were incubated with cytotoxic drugs and processed with CellTiter Glo reagent (Promega, Madison, WI) to determine viability after 48 hours. P-gp substrates were identified by comparing compound activity between paired sets of low-expressing (sensitive) and over-expressing (resistant) cell lines.
SMILES,"activity change, negative = cytotoxicity",Potency
CC[C@H](C)[C@H](NC(=O)[C@H]1CCCCN1C)C(=O)N(C)[C@H](C[C@@H](OC(C)=O)c1nc(C(=O)N[C@@H](Cc2ccccc2)C[C@H](C)C(=O)O)cs1)C(C)C,-26% (inactive),
CC[C@@]1(O)C(=O)OCc2c1cc1n(c2=O)Cc2cc3ccccc3nc2-1,,238 nM (active)
COc1cc2cc(C(=O)N3C[C@@H](CCl)c4c3cc(O)c3ccccc43)[nH]c2c(OC)c1OC,,1.9 nM (active)
CC[C@H](C)[C@@H]([C@@H](CC(=O)N1CCC[C@H]1[C@H](OC)[C@@H](C)C(=O)N[C@H](C)[C@@H](O)c1ccccc1)OC)N(C)C(=O)[C@@H](NC(=O)[C@@H](NC)C(C)C)C(C)C (H-[NMeV]V[Dil][Dolaproine]-X1),-30.4% (inactive),
CC[C@H](C)[C@H](NC(=O)[C@H]1CCCCN1C)C(=O)N(C)[C@H](C[C@@H](OC(C)=O)c1nc(C(=O)O)cs1)C(C)C,-27.7% (inactive),
COc1cccc2c1C(=O)c1c(O)c3c(c(O)c1C2=O)C[C@@](O)(C(=O)CO)CC3OC1CC(N2CCOC(OC)C2)C(O)C(C)O1 (stereo partly drawn),,9.5 nM (active)
CC[C@H](C)[C@@H]1NC(=O)CNC(=O)[C@H]2Cc3c([nH]c4cc(O)ccc34)S(=O)C[C@H](NC(=O)CNC1=O)C(=O)N[C@@H](CC(N)=O)C(=O)N1C[C@H](O)C[C@H]1C(=O)N[C@@H]([C@@H](C)[C@@H](O)CO)C(=O)N2 (stereo partly drawn),,533 nM (active)
CC[C@H](C)[C@@H]([C@@H](CC(=O)N1CCC[C@H]1[C@H](OC)[C@@H](C)C(=O)N[C@H](C)[C@@H](O)c1ccccc1)OC)N(C)C(=O)[C@@H](NC(=O)[C@H](C(C)C)N(C)C)C(C)C,,6710 nM (active)
